According to PubChem BioAssay AID1490 (National Center for Advancing Translational Sciences (NCATS), 2009):
Among all 310,000 compounds or so, about 11,000 (3.5%) were called active. Inconclusive results (about 4%) are left out. The list comes from a sample in which actives are over-represented; it also holds similar structures and randomly drawn compounds. A number with no mark means an inactive call. The call rests on the fitted dose curve; in most records, active means well fitted inhibition curve with a large enough effect; inconclusive means small, poorly fitted or top-dose-only effect, or another doubt; inactive means no such curve, though single readings can be large or run the other way.
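Further: the enzyme is Sfp with the accession as filed and its product quenches rhodamine fluorescence.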
Potency means the concentration at half of the fitted maximal effect.
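Wherever largest response in the series, negative = inhibition is given: 0% = enzyme reaction without inhibitor and -100% = no enzyme wells.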

These compounds were tested against 4'-phosphopantetheinyl transferase ffp (Bacillus subtilis) (UniProt Q9F4F7) (assay: qHTS Assay for Inhibitors of Bacillus subtilis Sfp phosphopantetheinyl transferase (PPTase)). Conditions: Biochemical Sfp PPTase activity.
In short: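 Sfp 15 nM + cpd, 15 min RT; start w/ rhodamine-CoA 5 uM, BHQ-2-YbbR 12.5 uM (final); 50 mM Hepes pH 7.6, 10 mM MgCl2, 0.01% NP-40, 0.01% BSA; read 525/598 nm at 0 and 30 min.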
Work on O=C(Nc1ccc(C(=O)N2CCCCC2)cc1)c1cccc([N+](=O)[O-])c1 yielded a largest response in the series, negative = inhibition of 17.2%.
With CCN(CC)c1ccc2oc(=O)c(C)nc2c1 the Potency was 14.1 µM (active).
Compound Cc1cc(Cl)ccc1NC(=S)NCCCN1CCCC1=O has a largest response in the series, negative = inhibition of 5.94%.
In the case of COC(=O)c1ccc2ccccc2c1OC1OC(CO)C(O)C(O)C1NC(C)=O (centres undefined), the largest response in the series, negative = inhibition is reported as 4.77%.
In the case of O=C(CN1CCN(c2ccc(O)cc2)CC1)Nc1ccc(-c2ccccc2)cc1, the Potency is reported as 44.7 µM (active).
For CCN(CC(=O)N1CCCC1)S(=O)(=O)c1ccc(F)cc1, the largest response in the series, negative = inhibition was 4.81%.
In the case of N#Cc1c(N2CCCCC2)nc(N)c2c(N)nc(SCC(=O)O)cc12, the Potency is reported as 8.91 µM (active).
For CCOC(=O)C1=C(C)NC(=O)N(C(C)=O)C1c1ccc(Cl)cc1 (centres undefined), the largest response in the series, negative = inhibition was 19%.
In the case of COc1ccc(CCNC(=O)Cc2ccc(C)cc2)cc1OC, the Potency is reported as 39.8 µM (active).
In the case of Cc1cccc2c1-c1sc(C(=O)NCCCN3CCc4ccccc4C3)cc1CO2, the Potency is reported as 44.7 µM (active).
With CCc1ccc(NC(=O)N2CCN(c3ccccc3)CC2)cc1 the largest response in the series, negative = inhibition was 3.63%.
COc1cccc(C(=O)NNS(=O)(=O)c2ccc(F)cc2)c1 showed a largest response in the series, negative = inhibition of -4.08%.
Compound COc1cccc(C(=O)Nc2nnc(S(=O)(=O)N3CCCCC3)s2)c1 has a largest response in the series, negative = inhibition of 6.22%.
For CCCC(=O)n1nc(-c2ccccc2)nc1N, the largest response in the series, negative = inhibition was -3.09%.
For CN(C)S(=O)(=O)N1CCC(Oc2cccc(C(=O)NCCCC3CCCC3)c2)CC1, the largest response in the series, negative = inhibition was -2.01%.
For CC(NC(=O)COc1ccc(-c2ccccc2)cc1)C1CCCO1 (centres undefined), the largest response in the series, negative = inhibition was -4.17%.
With O=C(/C=C/c1ccc(Cl)cc1)NCCCn1ccnc1 the largest response in the series, negative = inhibition was -28%.
COc1ccccc1NC(=O)CSc1nc2sc(C)c(C)c2c(=O)n1Cc1ccco1 was tested, and the Potency was 20 µM (active).
Compound O=C(CC1Nc2ccccc2NC1=O)Nc1ccccc1NC(=O)CC1Nc2ccccc2NC1=O (centres undefined) has a largest response in the series, negative = inhibition of -13.5%.
COc1ccc(OC)c(NC(=O)c2ccc3c(c2)CCN3S(C)(=O)=O)c1 showed a largest response in the series, negative = inhibition of 9.13%.
Cc1cc(C)c(NC(=O)CN2CCCCCC2)c(C)c1 showed a largest response in the series, negative = inhibition of -2.37%.
Cc1ccc(S(=O)(=O)C(C#N)c2nc3ccccc3nc2N2CCCC2)cc1C (centres undefined) was tested, and the Potency was 50.1 µM (active).
C=CCCN(C(Cc1ccccc1)C(=O)OC)S(=O)(=O)c1cc(Br)ccc1Br (centres undefined) gave a largest response in the series, negative = inhibition of 7.63%.
For O=C(NCC(=O)N1CCC2(CC1)NCCc1[nH]cnc12)c1ccc(Br)cc1, the largest response in the series, negative = inhibition was 9.84%.
Compound CCc1ccc2nc(N(CCCN(C)C)C(=O)c3ccc4c(c3)OCCO4)sc2c1 has a largest response in the series, negative = inhibition of -7.75%.
For COc1cc(/C=N/NC(=O)c2cccnc2)ccc1OC(=O)c1cccc(Br)c1, the largest response in the series, negative = inhibition was 9.75%.
Work on COc1cccc(NC(=O)C2C(c3ccccc3)C2(Cl)Cl)c1 (centres undefined) yielded a largest response in the series, negative = inhibition of 11.1%.
COc1ccc2[nH]cc(CCN3C(=O)c4ccc(C(=O)O)cc4C3=O)c2c1 was tested, and the largest response in the series, negative = inhibition was 20.2%.
With CC(=O)Nc1ccc(NC(=O)COc2ccc(-c3ccccc3)cc2)cc1 the largest response in the series, negative = inhibition was 13.3%.
